{
  "source": "PubChem BioAssay (NCI)",
  "note": "About 83,000 compounds went through this panel and 20% of them were active in at least one assay; those are over-represented in the sample as a whole.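 Assay: single dose, 48 h. Readout: percent growth (0 = no net growth; negative = cell death). Active: <10.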 Calls of active or inactive are those of the source.",
  "data": [
    {"tested_on": "HL-60(TB) leukemia", "test": "NCI-60 one-dose screen, 48 h (100 = growth as untreated, 0 = no growth, -100 = all killed)", "conditions": "10 µM unless noted", "values": [
      {"smiles": "COc1cc(C2CC(c3ccccc3)=Nc3c(N)nc(N)nc3N2)ccc1Oc1nc(NCCO)nc(N2CCOCC2)n1", "note": "(configuration not stated)", "growth": "93.5% (inactive)"},
      {"smiles": "COc1ccc(/C=C/c2nc3ccccc3n3c(-c4cccc([N+](=O)[O-])c4)nnc23)cc1", "growth": "-49.3% (active)"},
      {"smiles": "CCCSc1nc(Nc2ccc(S(N)(=O)=O)cc2)c(C#N)c(-c2ccc(Cl)cc2)n1", "growth": "46.3% (inactive)"},
      {"smiles": "Nc1cc2ccccc2c(=O)n1NC(=O)c1ccc(Br)cc1", "growth": "99.4% (inactive)"},
      {"smiles": "Cn1cc(-c2cc(N)n3nc(-c4cn(C)c5ncc(Br)cc45)cc3n2)c2cc(Br)cnc21", "growth": "-71.2% (active)"},
      {"smiles": "N/C(=N\\N=C\\c1ccc([N+](=O)[O-])cc1)c1c(N)nc(=S)[nH]c1-c1ccc(Cl)cc1Cl", "growth": "103% (inactive)"},
      {"smiles": "COc1cc(/C=N/NC(=O)c2ccc3nc(-c4ccc(Cl)cc4)[nH]c3c2)cc(OC)c1OC", "growth": "32.1% (inactive)"}
    ]}
  ]
}
